# Sampled rows, rich in hits. Any-hit rate of the full collection: about 7.3%.
# Tau fluor cs: counter-screen for tau fibril formation inhibitors; AID 1463; tau K18 P301L Alexa594 fluorescence, heparin fibrillization; Potency, µM (series often up to 57.7 µM), for the others: at the highest dose activity change, negative = decrease; 280,000 tested, 0.93% active; also: nearly all actives have a fitted effect of over 55% in size
#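 Human K18 P301L tau (15 uM unlabeled plus 0.24 uM Alexa 594-labeled, final) in 100 mM sodium acetate pH 7 was mixed with compound and 20 uM heparin and incubated 6 hr at 37 C.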
# Tau fibril ThT: blocks human tau fibril formation measured by thioflavin T; P10636; recombinant tau K18 P301L, heparin-induced fibrillization, ThT fluorescence; Potency, µM (series often up to 57.4 µM), for the others: top-dose activity, negative = inhibition, most hits filed as inhibitors; 270,000 tested, 2.1% active; also: nearly all actives have a fitted effect of over 55% in size
# Target sequence (P10636 561-689 P618L limits assumed): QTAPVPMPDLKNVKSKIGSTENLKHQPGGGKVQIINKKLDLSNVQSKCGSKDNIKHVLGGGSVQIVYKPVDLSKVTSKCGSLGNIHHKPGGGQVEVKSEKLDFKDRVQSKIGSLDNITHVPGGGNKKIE
#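 Using a mix of unlabeled (15 uM) and Alexa 594-labeled (0.24 uM) tau K18 P301L, heparin-triggered fibrillization over 6 hr at 37 C was scored by ThT fluorescence.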
# Tau FP inhib: tau fibrillization inhibition (FP) | K18 P301L tau heparin fibrillization, Alexa594 FP, 6 h | Potency, µM (highest dose often 57.7 µM), for the others: at the highest dose activity, negative = inhibition, usual class: inhibitors | 280,000 tested, 0.39% active; also: nearly all actives have a fitted effect of over 55% in size
#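 Steps: dispense K18 P301L tau (15 uM plus 0.24 uM Alexa 594 tracer, final) in pH 7 sodium acetate; add compound; add heparin (20 uM final); incubate 6 hr, 37 C; add ThT (30 uM final); after 1 hr ambient, read FP.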
# VP16 counter: counter-screen for ROR gamma inhibitors: Gal4-VP16 reporter. 310,000 tested, 3.5% active. Drosophila S2 Gal4-VP16 UAS-luciferase, luminescence, 20 h. Potency, µM (titrated, usually from 53.6 µM), inactives show at the highest dose activity, negative = inhibition, actives largely listed as inhibitors;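 also: Gal4-VP16 expression switched on by copper sulfate through the metallothionein promoter; nearly all actives have a fitted effect of over 50% in size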
# RORg inh: inhibitors of mouse ROR gamma transcriptional activity | 310,000 tested, 5.4% active | Drosophila S2 Gal4-RORgamma UAS-luciferase reporter, 20 h | Potency, µM (highest dose often 53.6 µM), for the others: top-dose activity change, negative = inhibition, most hits filed as inhibitors | P51450; also: nearly all actives have a fitted effect of over 60% in size
# Target sequence (P51450 whole entry, looked up, the tested form may be a part): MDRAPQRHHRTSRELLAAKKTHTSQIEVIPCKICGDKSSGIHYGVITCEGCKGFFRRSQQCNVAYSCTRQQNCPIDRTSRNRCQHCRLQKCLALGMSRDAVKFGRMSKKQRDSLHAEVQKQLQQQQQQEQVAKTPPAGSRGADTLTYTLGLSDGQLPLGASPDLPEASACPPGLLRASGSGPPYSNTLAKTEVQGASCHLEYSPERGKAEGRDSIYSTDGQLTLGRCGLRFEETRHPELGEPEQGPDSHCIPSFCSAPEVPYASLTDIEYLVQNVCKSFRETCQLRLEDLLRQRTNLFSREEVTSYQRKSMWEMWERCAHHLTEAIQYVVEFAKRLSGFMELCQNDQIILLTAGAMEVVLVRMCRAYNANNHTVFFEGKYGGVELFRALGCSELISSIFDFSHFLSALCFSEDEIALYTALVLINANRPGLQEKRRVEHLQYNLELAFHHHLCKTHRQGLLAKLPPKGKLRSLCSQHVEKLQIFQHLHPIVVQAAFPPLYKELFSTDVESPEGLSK
#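 Luciferase reporter read in Schneider cells carrying Gal4-RORγ (mouse) and UAS-Photinus luciferase; cells given compound 1 h before 700 uM copper sulfate induction, then incubated 20 h at ambient temperature.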
# An asterisk follows results filed as active; u = inconclusive; x = no result given; ! = a repeat was not active; [ ] = another dose, or the depositor's remark. Calls follow the shape of the dose curve; as a rule, active = well fitted curve in the direction sought with a large enough effect; inconclusive = small, poorly fitted or top-dose-only effect, or another doubt; inactive = no such curve, though single readings can be large; an effect the other way counts as inactive or inconclusive. % is scaled to controls: 0 for no effect and ±100 for the full control effect; potency is read from the fitted curve at half-maximal effect.
SMILES,Tau fluor cs,Tau fibril ThT,Tau FP inhib,VP16 counter,RORg inh
O=C(CSc1n[nH]c(-c2ccccn2)n1)Nc1ccc(F)cc1,x,x,x,u,7.9µM*
O=c1c(-c2ccccc2)nc2cnc(N3CCOCC3)nc2n1-c1ccccc1,x,x,x,-3%,2%
CSc1cccc(NS(=O)(=O)c2ccc3[nH]cc(C(=O)N4CCCCCC4)c(=O)c3c2)c1,u,-9%,-13%,x,x
CN(C)c1ccc(/C=C/c2c([N+](=O)[O-])c(=O)n(C)c(=O)n2C)cc1,x,x,x,-4%,3%
CC(=O)Nc1nnc(-c2ccc(Cl)s2)o1,1%,-1%,3%,5.6µM*,3.5µM*
COc1cc2c(cc1NC(=O)Nc1ccc(C)cc1)oc1ccccc12,4µM*[quencher],-4%,-7%,4%,14%
Cc1ccc([N+](=O)[O-])cc1N=Nc1c(-c2ccc([N+](=O)[O-])cc2)[nH]n(C(N)=S)c1=O,u,u,2%,-11%,0.32µM*
Cc1ccc(CN(C)C(=O)C2CCC(=O)N(CCc3ccccc3)C2)o1 (configuration not stated),x,x,x,u,22%
CC[C@H](C)[C@H](NC(=O)[C@H](CC(C)C)NC(=O)[C@@H](N)CO)C(=O)NCC(=O)N[C@@H](CCCN=C(N)N)C(=O)N[C@@H](CC(C)C)C(=O)O,x,x,x,-15%,0%
C=CCn1c(C)c(C(C)=O)c(N2CCN(C(c3ccccc3)c3ccccc3)CC2)nc1=S,-14%,-18%,11%,u,18µM*
Cc1c(Cl)cccc1NC(=S)NN1CCOCC1,-3%,-5%,-5%,u,10µM*
O=C(Nc1ccc(Cl)cc1F)c1oc(=O)c2ccccc2c1-c1ccccc1,-6%,4%,-8%,x,x
CC(=O)Nc1ccc(S(=O)(=O)Nc2cccc3cccnc23)cc1,x,x,x,u,10µM*
CC(Cc1ccc(Cl)cc1)N1CCC(n2nccc2NC(=O)C2CCCC2)CC1 (configuration not stated),x,x,x,-1%,15%
CN(C)c1ccc(/C=C(/NC(=O)c2ccccc2)C(=O)N/N=C/c2ccc([N+](=O)[O-])c(O)c2)cc1,14µM*[quencher],4µM*,2%,0%,-43%
CCOc1ccc2[nH]c3c(NCCC(C)C)ncnc3c2c1,x,x,x,4.5µM*,u
CC(C)Oc1ccc(CNS(=O)(=O)c2cnc(N)nc2)cc1,5%,8%,2%,x,x
Cc1ccc2c(c1)NC(c1cccs1)C1=C(CC(C)(C)CC1=O)N2 (configuration not stated),-10%,-5%,3%,5%,13%
Cc1ccn2c(Nc3ccccc3)c(-c3ccccn3)nc2c1,-26%,-18%,-3%,-16%,16µM*
COc1cccc2cc(C(C)N(CCCN3CCOCC3)C(=S)Nc3ccc(C)c(C)c3)oc12 (configuration not stated),-16%,-14%,10%,u,11µM*
NC(=O)CSc1ncc(-c2ccc([N+](=O)[O-])cc2)[nH]1,-16%,u,-5%,5%,18%
Cc1ccc(/C(=N/Nc2nc3ccccc3s2)C2=C(O)c3ccccc3C2=O)cc1,u,u,-1%,u,4.5µM*
CC1=N/C(=C\c2ccc([N+](=O)[O-])cc2)C(=O)N1c1ccc(F)cc1F,x,x,x,u,-3%
COc1cc(/C=N/NC(=O)[C@H](Cc2c[nH]c3ccccc23)NC(=O)OCC(C)C)cc([N+](=O)[O-])c1O,u,14µM*,u,-13%,-2%
CCOC(=O)c1c(C)[nH]c(/C(C)=N/O)c1C,2%,11%,2%,-3%,-4%[10 µM]
SMILES,Tau fluor cs,Tau fibril ThT,Tau FP inhib,VP16 counter,RORg inh
Cc1c2cnn(-c3ccccc3)c(=O)c2c(C)n1CC(=O)NCCc1ccc(Cl)cc1,-7%,7%,0%,x,x
O=C(N/N=C/c1c(Cl)cccc1Cl)c1cccc(F)c1,-6%,-9%,4%,u,u
CCOc1ccc(OCC)c(NS(=O)(=O)c2cc(-c3cc(C)no3)ccc2C)c1,-18%,13%,-4%,x,x
Cc1ccc(O)c(NC(=O)c2cc([N+](=O)[O-])ccc2Cl)c1,0%,9%,0%,u,5%
CCc1ccc(-c2nc(NC(=S)NC(=O)c3cccs3)sc2C)cc1,-13%,-19%,-17%,3.2µM*,u
COc1ccc(NC(=O)c2cnn(-c3ccccc3)c2C)cc1,x,x,x,-25%,u
COc1ccc(OC)c(NC(=O)Cn2cc(C=O)c3ccccc32)c1,3%,1%,-4%,-6%[10 µM],24%
CCc1nnc(NC(=O)c2ccc(Cl)nc2)s1,-12%,u,-5%,-15%,u
Cc1ccc(C(=O)/C=C/c2ccc(-c3ccccc3[N+](=O)[O-])o2)cc1,u,8.9µM*,-4%,-1%,u
O=C(/C=C/c1ccco1)NC(=S)Nc1cc(-c2nc3ccccc3s2)ccc1Cl,3%,8%,6%,1µM*,0.63µM*
COc1ccccc1OCCCOc1ccc(/C=C2\SC(=O)NC2=O)cc1OC,x,x,x,15%,26%
Cc1cccc(NC(=S)NCc2cccn2C)c1,-15%,-10%,10%,-4%,u
c1cc2c3c(cccc3c1)NC1(CCC3(CC1)Nc1cccc4cccc(c14)N3)N2,13µM*[quencher],16µM*,-11%,-26%,18%
O=c1c(O)c(-c2ccccc2O)oc2cc(O)cc(O)c12,x,x,x,2%,-6%
Cc1sc2cc3c(c(C(=O)c4ccccc4)[n+]2c1C)-c1cccc2cccc-3c12,-10%,u,1%,11µM*,u
Cc1ccc(-c2cc(C(=O)NC3=NCCS3)c3cc(Br)ccc3n2)o1,u,u,-4%,14µM*,7.9µM*
Cc1ccc2nc(C(=O)N3CCCC(Nc4ccc(F)cc4)C3)cn2c1 (configuration not stated),x,x,x,-9%,33%
CN(C)c1ccc(CN(Cc2ccco2)C(=O)COc2ccc(F)cc2)cc1,u,u,5%,x,x
COC(=O)CC1c2cc(OC)c(OC)cc2CCN1C(=O)Nc1ccc(C)cc1Cl (configuration not stated),4%,3%,2%,x,x

# Screening data as filed in PubChem.
